Assay results reported in the supplement of paper PMC10338343.
± gives the standard deviation.

test system: MILI (PIWIL2) piRISC loaded with piRNA #1 (26 nt); test: pre-steady-state target cleavage rate (min^-1); guide: piRNA #1 5'p-UGAGGUAGUAGGUUGUAUAGUAUCCA; MIWI and MILI are mouse PIWI proteins and EfPiwi is from a freshwater sponge; tags in brackets are library labels; higher = faster piRNA-guided slicing of the target; conditions: auxiliary factor: 500 nM mouse GTSF1
In short: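 The method was Cleave-'n-Seq, in which uncleaved targets from a transcribed, DNA-blocked target RNA library were sequenced after exposure to active affinity-purified piRISC carrying one synthetic guide, with or without GTSF1 partner protein. Reactions contained 0.1 nM library, 1 nM piRISC and, where present, 500 nM GTSF1 in HEPES–potassium acetate buffer at 33 °C for 0–8 or 0–960 min. Reads were normalised to depth and to weakly complementary targets, three trials were pooled, and k3 was capped at 0.0001 min^-1. The pre-steady-state cleavage rate came from a burst-and-steady-state fit.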

Sequence	pre-steady-state target cleavage rate
GGAGACCUAUGUAUACAACCUACUACGUGA	0.0238 ± 0.0053
GGAGUGGAUACUAUACAACCUACCACCUCA	0.0748 ± 0.01
GGAGACCUAUGUAUACAUGGAUGAUGGAGA [g14:g19:cont:t1A]	< 0.0001
GGAGACCUAUGUAUAGAACCUACUACCACA	0.0238 ± 0.0059
GGAGUGGAUACUUAUCAACCUACUACCUCA	0.149 ± 0.011
GGAGACGAAACUAUACAACGUACUACCUCA	0.0174 ± 0.0054
GGAGACCUAUGAUAUGUAUCCUACUACCUCA	0.0082 ± 0.0021
GGAGACCAUACUAUUCAACCUACAACCUCA	0.185 ± 0.021
GGAGACCUAACUAGUACAACCUACUACCUCA	0.0828 ± 0.019
GGAGACCUAUGAUAUCAACCUAGCUACCUCA	0.00339 ± 0.0024
GGAGACCAUACUAUAGUACCUACUACCUCA	0.149 ± 0.018
GGAGACCAUAGUAUACAAGCUACUACCUCA	0.16 ± 0.015
GGAGACCUAUGUUUACAUCCUACUACCUCA	0.0197 ± 0.0031
GGAGACCUAUCUAUACAACCUACUAACUCA	0.0846 ± 0.017
GGAGACCUAUGUGUACAACCUACUACCUCA	0.0178 ± 0.0035
GGAGACCAUACUAAAGAACCUACUACCUCA	0.11 ± 0.012
GGAGUGGAUACUUUACAACCUACUAGCUCA	0.0406 ± 0.0075
GGAGACCUUACUAUACAACCUACUGACCUCA	0.107 ± 0.017
GGAGACCUAUGAAUACAACCUACUAACUCA	0.00512 ± 0.0027
GGAGUGCAUACUAAACAACCUACUACCUCA	0.147 ± 0.011

Sequence	pre-steady-state target cleavage rate
GGAGACCUAUGAUAACAAACUACUACCUCA	0.0114 ± 0.0029
GGAGACCAUAGUAUACAACCUACUUCCUCA	0.073 ± 0.014
GGAGACCAUACUUUACAACCUUCUACCUCA	0.0105 ± 0.0033
GGAGACCAAACUAUACUACCUACUACCUCA	0.119 ± 0.022
GGAGAGGAUUCUUUACAACCUACUACCUCA	0.167 ± 0.013
GGAGACCAUACUAUACUUGCUACUACCUCA	0.0454 ± 0.0044
GGAGACCUAUGAUAUCAAACUACUACCUCA	0.00495 ± 0.0026
GGAGACCUAUGUAUACAACGUUCUACCUCA	0.00392 ± 0.0018
GGAGACCUAACUGUACAACCUACUACCUCA	0.0814 ± 0.024
GGAGACCUAUGAUAACUUGCUACUACCUCA	< 0.0001
GGAGACCUAUGAUAACAACCUACUUGGUCA	< 0.0001
GGAGACCAUACUAUACAAGCUACAACCUCA	0.212 ± 0.022
GGAGAGGAUACUAUAGUACCUACUACCUCA	0.159 ± 0.012
GGAGACCUUCCUAUACAACCUACUACCUCA	0.113 ± 0.027
GGAGACCUAUGAAUACAACCUACUACCCCA	0.00425 ± 0.0034
GGAGACCUAUGAUAUGUACCUUCAACCUCA	< 0.0001
GGAGACCUAUCUAUACUACGUACUACCUCA	0.013 ± 0.0024
GGAGACCUAUGAAUACUACCUACUACGUCA	0.00344 ± 0.0026
GGAGACCUUACAAUACAACCUAGUACCUCA	0.043 ± 0.013
GGAGACCUAACUAUACAACCUACUAACUCA	0.1 ± 0.03
